Some test systems named below: DU-145 prostate; K-562 leukemia; MALME-3M melanoma; MDA-MB-231 breast; RXF 393 renal; SF-268 CNS; SF-295 CNS; SF-539 CNS; UACC-257 melanoma; M14 melanoma.
Holding throughout (test): NCI-60 one-dose screen, 48 h (100 = growth as untreated, 0 = no growth, -100 = all killed)
Common to all, as to conditions: 10 µM unless noted

About 83,000 compounds went through this panel and 20% of them were active in at least one assay; those are over-represented in the sample as a whole.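 Cell lines were cultured in 96-well plates, exposed to a single compound concentration, and assessed for percent growth 48 hours later.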 Values without a mark were called inactive. The source made the active and inactive calls. The calls were made as follows: active = growth percent below 10; inactive = the rest.

For the compound `CCN(CC)CCSc1ncnc2c1cnn2-c1ccc(S(N)(=O)=O)cc1`, the growth was 97% in the test on DU-145 prostate; 63.2% in the test on K-562 leukemia; 69.1% with MALME-3M melanoma; 93.3% in the test on MDA-MB-231 breast; 34.2% with RXF 393 renal; 105% in the test with SF-268 CNS. Besides, the growth in the test on SF-295 CNS is 54.5%; in the test with SF-539 CNS, 94.4%; with UACC-257 melanoma, 65.5%; in the test on M14 melanoma, 98.6%.

As to `O=C(Nc1ccccc1)P(=O)(O)c1ccccc1`, the growth in the test with DU-145 prostate is 108%; in the test on K-562 leukemia it was 95.7%; with MALME-3M melanoma it was 123%; in the test on MDA-MB-231 breast it was 100%; with RXF 393 renal, 105%; with SF-268 CNS it was 98.5%. In addition, the growth in the test with SF-295 CNS is 122%; with SF-539 CNS, 90.2%; with UACC-257 melanoma it was 96.5%; in the test on M14 melanoma it was 103%.

Turning to `COc1ccc(C2=NN(C=O)C(c3cccc(Nc4ccnc5cc(Cl)ccc45)c3)C2)cc1` (stereo not given), the growth in the test with DU-145 prostate is 33.2%; with K-562 leukemia, 6.65% (active); in the test with MALME-3M melanoma, 25.2%; with MDA-MB-231 breast, 42.4%; in the test with RXF 393 renal, 17.2%; in the test on SF-268 CNS it was 41.2%. Moreover, the growth in the test on SF-295 CNS was 0.467% (active); in the test on SF-539 CNS it was 9.03% (active); in the test on UACC-257 melanoma it was 23.2%; in the test with M14 melanoma it was 19.1%.

Consider `CC[n+]1c(/C=C/c2ccc(N3CCCC3)cc2)cccc1/C=C/c1ccc(N2CCCC2)cc1`, for which the growth was -97.4% (active) with DU-145 prostate; 8.88% (active) in the test with K-562 leukemia; -82.2% (active) in the test with MALME-3M melanoma; -80.6% (active) in the test with MDA-MB-231 breast; -93.7% (active) in the test on RXF 393 renal; -90.3% (active) with SF-268 CNS. Also, the growth in the test on SF-295 CNS is -76.9% (active); in the test on SF-539 CNS, -87.2% (active); in the test on UACC-257 melanoma it was -92.5% (active); in the test with M14 melanoma, -65.3% (active).

For `COc1ccc(-c2cc(-c3nnc(SCC(=O)Nc4ccc(C(C)=O)cc4)n3-c3ccccc3)c3ccccc3n2)cc1OC`, the growth in the test on DU-145 prostate was 110%; in the test on K-562 leukemia, 110%; with MALME-3M melanoma it was 97.2%; with MDA-MB-231 breast, 105%; in the test with RXF 393 renal it was 115%; in the test with SF-268 CNS it was 89.9%. The growth in the test with SF-295 CNS is 98.7%; with SF-539 CNS, 97.4%; in the test with UACC-257 melanoma, 87.1%; in the test with M14 melanoma, 93.7%.

As for `COCCOCCOCCOCCOc1ccc2c(c1)C(=O)c1nc3ncccc3c(=O)n1-2`, the growth was -95.1% (active) with DU-145 prostate; -92% (active) in the test with K-562 leukemia; -96.2% (active) in the test with MALME-3M melanoma; 23.8% in the test with MDA-MB-231 breast; -72% (active) in the test with RXF 393 renal; -19.2% (active) in the test with SF-268 CNS. The growth in the test on SF-295 CNS was -97% (active); in the test on SF-539 CNS, -89.6% (active); with UACC-257 melanoma, -83.9% (active); with M14 melanoma, -90.4% (active).

For the compound `N#Cc1c(-c2ccc(F)cc2)n2c(nc1=O)SC(=O)C2=O`, the growth with DU-145 prostate is 124%; with K-562 leukemia it was 108%; with MALME-3M melanoma, 90.8%; with MDA-MB-231 breast, 114%; in the test with RXF 393 renal, 96.5%; with SF-268 CNS, 93.4%. In addition, the growth in the test with SF-295 CNS was 103%; with SF-539 CNS, 115%; with UACC-257 melanoma it was 85.8%; in the test on M14 melanoma it was 105%.

With `c1ccc2c(-c3nc4ccccc4[nH]3)cccc2c1`, the growth in the test on DU-145 prostate is 33.6%; in the test with K-562 leukemia, 14.5%; in the test on MALME-3M melanoma it was 38.1%; with MDA-MB-231 breast it was 41.4%; with RXF 393 renal, 31%; with SF-268 CNS it was 61.4%. Further, the growth in the test with SF-295 CNS was 61.4%; with SF-539 CNS, 37.1%; with UACC-257 melanoma it was 35.7%; in the test with M14 melanoma, 3.75% (active).

In the case of `COc1cc(C2CC(C3C(=O)N(C)C(=O)N(C)C3=O)=NN2C=O)cc(OC)c1OC` (stereo not given), the growth was 111% with DU-145 prostate; 88% in the test with K-562 leukemia; 109% with MALME-3M melanoma; 103% with MDA-MB-231 breast; 109% in the test with RXF 393 renal; 102% in the test with SF-268 CNS. For the same compound, the growth in the test with SF-295 CNS is 98.1%; in the test with SF-539 CNS, 104%; with UACC-257 melanoma, 78.3%; with M14 melanoma it was 84%.

Take `COc1ccc2cc(C3=CC(=O)CCC3)ccc2c1`: the growth was 103% in the test on DU-145 prostate; 105% with K-562 leukemia; 114% with MALME-3M melanoma; 99.6% in the test on MDA-MB-231 breast; 99.4% in the test with RXF 393 renal; 103% in the test on SF-268 CNS. Moreover, the growth in the test on SF-295 CNS is 110%; in the test on SF-539 CNS, 95.7%; in the test with UACC-257 melanoma, 96.6%; in the test with M14 melanoma it was 104%.

Take `COc1cnc2c(c1)C(=O)c1c-2n(CCCN2CCNCC2)c(=O)c2cc(F)ccc12`: the growth in the test on DU-145 prostate was -0.602% (active); in the test on K-562 leukemia, -65.9% (active); in the test with MALME-3M melanoma it was -60.7% (active); in the test with MDA-MB-231 breast it was 9.36% (active); in the test with RXF 393 renal it was -36% (active); in the test with SF-268 CNS, 6.43% (active). For the same compound, the growth is 0.838% (active) in the test with SF-295 CNS, -64.2% (active) in the test on SF-539 CNS, 10.8% with UACC-257 melanoma and -56.7% (active) with M14 melanoma.

As to `O=C(Nc1ccc2c(c1)C(=O)c1ccccc1-2)c1ccccc1`, the growth in the test on DU-145 prostate is 81.9%; with K-562 leukemia it was 81.2%; with MALME-3M melanoma, 90.2%; in the test on MDA-MB-231 breast, 81.9%; with RXF 393 renal, 99.2%; in the test with SF-268 CNS it was 65.2%. The growth in the test with SF-295 CNS is 103%; with SF-539 CNS it was 52.6%; with UACC-257 melanoma, 111%; in the test on M14 melanoma, 88%.

Take `C[C@H](C(=O)N[C@@H](Cc1ccc(-c2ccccc2)cc1)C(=O)NC1CC(C)(C)N(C)C(C)(C)C1)c1ccc(-c2ccccc2)c(F)c1`: the growth with DU-145 prostate is -83.1% (active); in the test with K-562 leukemia, -56.9% (active); with MALME-3M melanoma it was -71.5% (active); in the test with MDA-MB-231 breast, -68.5% (active); in the test on RXF 393 renal, -73.2% (active); in the test on SF-268 CNS it was -70.9% (active). In addition, the growth with SF-295 CNS is -66% (active); in the test on SF-539 CNS, -79.5% (active); with UACC-257 melanoma, -66.2% (active); in the test on M14 melanoma it was -82.6% (active).

The values are drawn from PubChem BioAssay (NCI).
